Screening results (PubChem)
Sampled rows, rich in hits. Any-hit rate of the full collection: about 10%.
VP16 counter = inhibits Gal4-VP16 luciferase reporter, ROR gamma counter-screen; AID 2546; Drosophila S2 Gal4-VP16 UAS-luciferase, luminescence, 20 h; 310,000 tested, 3.5% active; Potency, µM (series often up to 53.6 µM), most hits filed as inhibitors;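 note: Gal4-VP16 expression switched on by copper sulfate through the metallothionein promoter; nearly all actives have a fitted effect of over 50% in size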
RORg inh = ROR gamma (mouse) transcription inhibition; P51450; Potency, µM (top dose mostly 53.6 µM), most hits filed as inhibitors; AID 2551; 310,000 tested, 5.4% active; Drosophila S2 Gal4-RORgamma UAS-luciferase reporter, 20 h; note: nearly all actives have a fitted effect of over 60% in size
Target sequence (P51450 whole entry, looked up, the tested form may be a part): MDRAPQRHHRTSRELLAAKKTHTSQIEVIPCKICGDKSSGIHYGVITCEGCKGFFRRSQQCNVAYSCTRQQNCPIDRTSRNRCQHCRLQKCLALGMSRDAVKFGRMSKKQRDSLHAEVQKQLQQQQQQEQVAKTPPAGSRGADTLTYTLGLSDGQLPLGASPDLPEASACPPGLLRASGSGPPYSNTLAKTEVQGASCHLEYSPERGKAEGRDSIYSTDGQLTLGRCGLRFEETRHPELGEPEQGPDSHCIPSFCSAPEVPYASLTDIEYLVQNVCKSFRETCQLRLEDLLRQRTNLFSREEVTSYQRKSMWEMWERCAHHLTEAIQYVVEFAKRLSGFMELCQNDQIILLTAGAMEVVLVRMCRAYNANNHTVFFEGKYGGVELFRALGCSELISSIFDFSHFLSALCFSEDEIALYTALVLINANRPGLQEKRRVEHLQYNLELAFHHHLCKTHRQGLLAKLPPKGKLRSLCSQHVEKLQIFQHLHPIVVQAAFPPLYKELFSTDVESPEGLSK
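Stable Schneider cell line, Gal4 DNA-binding domain fused to ROR gamma, UAS-luciferase. Cmpd 1 hr RT → CuSO4 700 uM final → 20 hr RT → luciferase reagent 10 min → luminescence.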
SW480 rereplic = induces DNA re-replication in SW480 colon adenocarcinoma cells; SW480 DNA re-replication, Hoechst DNA content imaging, 48 h; Potency, µM (titrated, usually from 46.1 µM), usual class: activators; 340,000 tested, 1.8% active; note: nearly all actives have a fitted effect of over 55% in size
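Treated cells incubate 48 hr (37 C, 5% CO2), are stained 40 min with Hoechst, and nuclear fluorescence is enumerated; a rise in nuclei with high DNA signal marks re-replication.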
MCF10A rereplic = DNA re-replication induction in MCF 10a cells | MCF 10A DNA re-replication, Hoechst nuclear intensity, 48 h | Potency, µM (series often up to 46.1 µM), actives largely listed as activators | 350,000 tested, 2.9% active; note: nearly all actives have a fitted effect of over 50% in size
KB-V1 MDR tox = KB-V1 MDR subline cytotoxicity | 400,000 tested, 3.4% active | AID 1347076 | Potency, µM (top dose mostly 46.1 µM), most hits filed as cytotoxic | KB-V1 MDR cells viability, CellTiter-Glo, 72 h; note: nearly all actives have a fitted effect of over 60% in size
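Cells of the MDR subline KB-V1 are plated, dosed with compound at multiple concentrations, and incubated 72 h at 37 degrees C; CellTiter-Glo is then added and luminescence read after 10 min.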
KB-3-1 cytotox = KB-3-1 parental cell cytotoxicity. KB-3-1 viability, CellTiter-Glo ATP luminescence, 72 h. Potency, µM (top dose mostly 46.1 µM), usual class: cytotoxic. 400,000 tested, 1.4% active. AID 1347075; note: nearly all actives have a fitted effect of over 60% in size
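Cytotoxicity measured as CellTiter-Glo luminescence after 72 h at 37 C. Compound titrations were pinned onto drug-naive KB-3-1 parental adenocarcinoma cells grown in DMEM with 10% FBS, and normalized data fitted to concentration-response curves.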
Numbers stand for hits; . = inactive; ? = inconclusive; / = no result given; [ ] = another dose, or the depositor's remark. Calls come from the whole dose curve; as a rule, active = well fitted curve in the direction sought with a large enough effect; inconclusive = small, poorly fitted or top-dose-only effect, or another doubt; inactive = no such curve, though single readings can be large; an effect the other way counts as inactive or inconclusive.

SMILES | VP16 counter | RORg inh | SW480 rereplic | MCF10A rereplic | KB-V1 MDR tox | KB-3-1 cytotox
O=c1c(-c2ccccc2)c1-c1ccccc1 | 0.79µM | ? | 6µM | ? | / | /
COc1ccccc1NC(=S)NCc1ccc(F)cc1 | ? | 31.6µM | . | ? | . | .
Cc1ccccc1Oc1cc(NC(=O)CCCn2nc(C)c([N+](=O)[O-])c2C)cc([N+](=O)[O-])c1 | . | .[10 µM] | . | . | 3.3µM | .
COC(=O)Cc1ccc(NC(=S)NCCSc2ccc(Cl)cc2)cc1 | ? | 15.8µM | . | ? | . | .
COC(=O)c1nn(-c2ccc(OC)cc2)c(=O)c2c(N)sc(C)c12 | . | . | 29µM | . | . | .
O=C(CN1CCCC1)Nc1c2c(nc3ccccc13)N(Cc1ccccc1)CC2 | . | . | . | . | 23µM | .
CCCCn1c(CNC(=O)C23CC4CC(CC(C4)C2)C3)nnc1SCC(=O)Nc1ccc(F)cc1 | / | / | / | / | . | .
COc1ccccc1NC(=O)CN(Cc1ccco1)C(=O)c1ccc(-n2nc(C)cc2C)cc1 | . | . | . | . | 2.06µM | .
COc1ccccc1C1c2c(-c3ccc(Cl)cc3)n[nH]c2C(=O)N1c1ccc(C)cc1 (centres undefined) | / | / | / | / | 25.9µM | .
O=c1cc(-c2cccc(F)c2)[nH]c2cc(F)ccc12 | . | . | / | / | / | /
COc1cc(/C=C(\C#N)C(=O)Nc2cccc(C(=O)O)c2)ccc1OCc1ccc(C)cc1 | . | ? | . | . | . | .
CN1CCc2nc(NC(=O)c3cccc(S(=O)(=O)N4CCc5ccccc54)c3)sc2C1 | . | ? | . | ? | . | .
CCN(CC)c1ccc(/C=N/NC(=O)CN2CCCc3ccccc32)cc1 | ? | ? | . | . | . | .
CC(C)(Oc1ccc(C2CCCc3ccccc32)cc1)C(=O)O (centres undefined) | . | . | . | . | / | /
Cc1nc2c(=O)[nH]n(C)c2nc1C | / | / | / | / | . | .
Cn1nnc(NC(=S)NC(=O)c2cccc3c(Cl)cccc23)n1 | 2.8µM | 0.89µM | . | . | ? | .
Cc1cccc(N/C(N)=N/c2nc(C)cc(C)n2)c1 | . | . | . | . | ? | ?
Cc1nn(CCCC(=O)Nc2cc(Oc3ccc(F)cc3)cc([N+](=O)[O-])c2)c(C)c1[N+](=O)[O-] | 10µM | ? | . | . | 5.8µM | .
CCOC(=O)N1CCN(S(=O)(=O)/C=C/c2ccccc2)CC1 | . | . | . | . | . | .
CC(C)(C)OC(=O)[C@H](Cc1ccccc1)NC(=O)c1nc[nH]c1C(=O)NCCCCCN | / | / | . | . | . | .
CCOC(=O)c1c(-c2ccccc2Cl)csc1NC(=O)CSc1nc(C)cc(=O)[nH]1 | . | . | 23µM | ? | ? | .
CCn1nc(NC(=O)c2ccncc2)c2cc3ccccc3nc21 | . | . | . | ? | . | .
Cc1c(CCC(=O)NCc2cccc(Cl)c2)c(=O)oc2c(C)c(O)ccc12 | / | / | / | / | . | .
COc1ccc2nc(NC(=O)CSc3nnc4n3C(C)(C)Cc3ccccc3-4)sc2c1 | . | . | . | . | . | .
CCc1cccc(NC(=O)CCc2nc3cccnc3n2-c2ccccc2)c1 | / | / | / | / | . | .
SMILES | VP16 counter | RORg inh | SW480 rereplic | MCF10A rereplic | KB-V1 MDR tox | KB-3-1 cytotox
Cc1cccc(-n2ccnc2SCC(=O)Nc2ccc3c(c2)OCO3)c1 | / | / | / | / | . | .
CN(C)c1ccc(CN(C(=O)C2COc3ccccc3O2)C2CCS(=O)(=O)C2)cc1 (centres undefined) | . | ? | . | ? | 18µM | .
COc1cccc(C=NNC(=S)NN=Cc2cccc(OC)c2OC)c1OC | / | / | . | 18µM | ? | .
COC(=O)c1ccc(Cn2c(C)c(C(=O)Nc3cccc(Oc4ccccc4)c3)sc2=O)o1 | / | / | / | / | 12µM | ?
O=C(NC(=S)Nc1cccc(C(F)(F)F)c1)c1csnn1 | ? | ? | 6.5µM | . | . | .
CCN(C(=O)CN(C)S(=O)(=O)c1ccc2c(c1)c(=O)n(C)c(=O)n2C)c1ccc(OC)cc1 | / | / | / | / | . | .
O=C(CC(=O)NCc1ccc(Cl)cc1)NCc1ccccc1 | . | . | . | . | . | .
CC(=O)NC1[C@H]([C@H](O)[C@H](O)CO)OC(C(=O)O)=C[C@H]1N=C(N)N (some centres undefined) | . | .[10 µM] | . | . | / | /
O=C(NC(=S)Nc1ccccc1O)c1cncc(Br)c1 | / | / | ? | . | ? | ?
CCNC(=O)C1CCCN1S(=O)(=O)c1ccc(C)cc1 (centres undefined) | . | . | . | 21µM | . | .
Cc1cc(C)nc(/N=C(\N)Nc2ccccc2-c2ccccc2)n1 | 12.6µM | ? | . | . | ? | ?
Cn1cccc1C(=O)N1CCC[C@@]2(CCN(C(=O)Nc3cccc(F)c3)C2)C1 | . | . | / | / | / | /
CS(=O)(=O)c1ccc(C(=O)OCC(=O)NC23CC4CC(CC(C4)C2)C3)cc1[N+](=O)[O-] | ? | 11.2µM | ? | 4.11µM | . | .
COc1cc(C(=O)Nc2cc(-c3ccccc3)[nH]n2)cc(OC)c1OC | . | . | . | . | 18µM | ?
Cc1cc(C)n(-c2ccc(C(=O)Nc3cccc(S(=O)(=O)N(C)C)c3)cc2)n1 | 7.08µM | ? | . | . | ? | ?
COc1ccccc1-c1cn[nH]c1-c1ccc(OCc2ccc(F)cc2)cc1O | ? | 7.94µM | . | ? | . | .
COc1ccc(-c2n[nH]c(=S)n2-c2ccc(C)cc2)cc1 | 10µM | 0.89µM | . | . | . | .
CC(NC(=O)C(=O)Nc1c2c(nn1-c1ccc(F)cc1)CSC2)c1ccccc1 (centres undefined) | / | / | / | / | . | .
O=c1c2ccccc2[nH]c(=S)n1CCCN1CCN(c2ccccc2)CC1 | 10µM | 7.9µM | ? | . | . | ?
C[C@@H](O)C(N)C(=O)O (some centres undefined) | . | . | / | / | / | /
COCCCNS(=O)(=O)c1ccc(N2CCCCS2(=O)=O)cc1 | / | / | / | / | . | .
COc1ccc(C(=O)Cn2c(C(C)=O)nc3ccccc32)cc1 | / | / | . | . | 3.26µM | ?
COCCCn1c(=NC(=O)c2ccccc2)c(C#N)cc2c(=O)n3cccc(C)c3nc21 | . | . | . | 6.5µM | . | .
C=C(C)Cc1c(C)c(C#N)c2[nH]c3ccccc3n2c1=O | . | ? | . | ? | ? | ?
O=C(NCCCN1CCCC1=O)c1cc(S(=O)(=O)N2CCOCC2)c(Cl)cc1Cl | / | / | 4.6µM | . | . | .
CC1CC(C)CN(c2oc(-c3ccco3)nc2C#N)C1 (centres undefined) | . | ? | . | ? | 21µM | .
